Screening results as filed in PubChem BioAssay.
AmpC no deterg: AmpC beta-lactamase inhibition without detergent; 330,000 compounds, 0.52% hits; Potency, µM (top dose mostly 57.1 µM), for the others: at the highest dose activity change, negative = inhibition, usual class: inhibitors; AmpC nitrocefin hydrolysis, absorbance 480 nm, 0.0001% Triton; P00811;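 further: plate controls were no compound for no effect and no enzyme for full effect; nearly all actives have a fitted effect of over 20% in size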
Target sequence (P00811 whole entry, looked up): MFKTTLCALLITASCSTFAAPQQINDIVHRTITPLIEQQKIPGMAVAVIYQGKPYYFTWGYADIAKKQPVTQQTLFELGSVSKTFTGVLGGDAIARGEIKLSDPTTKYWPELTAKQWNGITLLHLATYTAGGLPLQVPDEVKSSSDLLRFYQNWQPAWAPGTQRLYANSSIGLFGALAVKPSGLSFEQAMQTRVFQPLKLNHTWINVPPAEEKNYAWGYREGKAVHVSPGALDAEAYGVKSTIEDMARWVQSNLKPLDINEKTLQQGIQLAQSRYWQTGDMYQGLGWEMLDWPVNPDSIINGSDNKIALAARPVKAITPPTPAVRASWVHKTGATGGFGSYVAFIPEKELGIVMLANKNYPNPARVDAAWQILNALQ
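20 mM phosphate pH 7.0 + 0.01% (detergent screen) or 0.0001% Triton X-100; 5.3 nM AmpC reagent; cpd preinc 15 min RT; nitrocefin (800 uM stock) to start; A480 q20 s × 4 min; Activity was normalised to no-enzyme and no-compound control wells.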
HCV inh: inhibitors of hepatitis C virus infection; Huh7.5.1 HCVcc-Cre infection, luciferase reporter, 44 h; Potency, µM (doses to about 41.8 µM), for the others: top-dose activity change, negative = inhibition, most hits filed as inhibitors; 340,000 compounds, 3.4% hits
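HCVcc-Cre virus at an moi near 0.5 was added right after compound to cells cultured 4 h from seeding (1,000 cells/well). Luciferase activity was determined 44 h later, 15 min after substrate addition at RT.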
Pf growth 96h: inhibits malaria parasite growth, 96 h | AID 504834 | P. falciparum luciferase reporter growth, 96 h | Potency, µM (series often up to 28.7 µM), inactives show top-dose activity change, negative = inhibition, most hits filed as inhibitors | 320,000 compounds, 6.9% hits
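Compounds incubated with erythrocytes infected by luciferase-expressing P. falciparum (2% hematocrit, 0.05% parasitemia final) for 96 hours, 37 C in 5% CO2. Growth inhibition scored as decreased luciferase luminescence.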
AmpC detergent: blocks E. coli AmpC beta-lactamase in detergent assay | P00811 | AmpC hydrolysis of nitrocefin, absorbance 480 nm, 0.01% Triton | Potency, µM (series often up to 114 µM), inactives show at the highest dose activity change, negative = inhibition, most hits filed as inhibitors | 370,000 compounds, 0.041% hits | AID 485294;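 further: 0% = no-compound wells and -100% = no-enzyme wells; nearly all actives have a fitted effect of over 25% in size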
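20 mM phosphate pH 7.0 + 0.01% (detergent screen) or 0.0001% Triton X-100; 5.3 nM AmpC reagent; cpd preinc 15 min RT; nitrocefin (800 uM stock) to start; A480 q20 s × 4 min; Activity was normalised to no-enzyme and no-compound control wells.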
AMA1 RON2 block: inhibitors of Plasmodium falciparum AMA1-RON2 interaction; 360,000 compounds, 0.2% hits; AID 720542; Potency, µM (series often up to 58.2 µM), without a hit: at the highest dose activity change, negative = inhibition, actives largely listed as inhibitors; AlphaScreen AMA1-biotinylated RON2 peptide binding;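 further: 0% = vehicle wells and -100% = peptide control; nearly all actives have a fitted effect of over 45% in size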
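AMA1 (3D7) with his tag at 25 nM final met compounds first, then biotinylated RON2 peptide at 25 nM; detection used donor plus acceptor beads, 10 µg/mL apiece, read by AlphaScreen after 30 min at room temperature.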
Pf growth 48h: P. falciparum growth inhibition at 48 hours (one generation). P. falciparum luciferase growth in erythrocytes, 48 h. Potency, µM (top dose mostly 28.7 µM), for the others: at the top dose activity change, negative = inhibition, most hits filed as inhibitors. 310,000 compounds, 5.9% hits. AID 504832
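Luciferase-expressing parasites in RBCs, 2% Hct / 0.1% parasitemia final; RPMI 1640 + 0.5% Albumax; 37 C, 5% CO2, one generation; luminescence read-out, lower signal = inhibition.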
* marks the source's active call; other numbers are inactive results. Rows were chosen to be rich in hits. Some 11% of all compounds tested hit in one or more screens of this group. The call rests on the fitted dose curve; in most records, active means well fitted curve in the direction sought with a large enough effect; inconclusive means small, poorly fitted or top-dose-only effect, or another doubt; inactive means no such curve, though single readings can be large; an effect the other way counts as inactive or inconclusive. Unless noted, on the % scale 0 is the no-effect control and ±100 the full control effect; potency means the concentration at half of the fitted maximal effect.

CSCCC(NS(=O)(=O)c1ccc2c(c1)OCCO2)C(=O)N(C)Cc1ccccc1F (stereo not drawn) was read as AmpC no deterg -1.8%, HCV inh -25.7%, Pf growth 96h inconclusive, AmpC detergent inconclusive, AMA1 RON2 block -11.5% and Pf growth 48h 11.7µM*.
Screening COC(=O)c1c(NC(=O)CN2CCC3(O)CCCCC3C2c2ccc(OC)cc2OC)sc(C)c1C (stereo not drawn) returned AmpC no deterg 8.7%, HCV inh inconclusive, Pf growth 96h -17.8%, AmpC detergent -17.6%, AMA1 RON2 block 20.4% and Pf growth 48h 11.7µM*.
Screening Cc1ccc2nc(Nc3nc(-c4ccccc4)cc(=O)[nH]3)nc(C)c2c1 returned AmpC no deterg -31.2%, HCV inh inconclusive, Pf growth 96h inconclusive, AmpC detergent -2.2%, AMA1 RON2 block 4.0% and Pf growth 48h inconclusive.
`CCCC(=O)NNC(=O)CCC(=O)NCc1ccccc1` gave AmpC no deterg -31.9%, HCV inh -4.4%, Pf growth 96h 37.2%, AmpC detergent 4.5%, AMA1 RON2 block 37.3% and Pf growth 48h 36.0%.
For c1ccc(C2CC(c3cccs3)=NN2c2ccccc2)cc1 (stereo not drawn) the results were AmpC no deterg -29.5%, HCV inh -11.4%, Pf growth 96h 10.4µM*, AmpC detergent 12.4%, AMA1 RON2 block 190.7% and Pf growth 48h 10.4µM*.
For CCN(CC)CCNC(=O)c1cc2c(s1)-c1ccccc1SC2 the results were AmpC no deterg 17.0%, HCV inh 11.2µM*, Pf growth 96h 311.1%, AmpC detergent -1.1%, AMA1 RON2 block 9.2% and Pf growth 48h 0.0%.
Screening COc1ccc(N(Cc2cccs2)C(=O)Nc2cccc(Cl)c2)cc1 returned AmpC detergent 13.9%.
Screening CCC(Sc1nc2ccccc2c2nc(CCc3c(C)n[nH]c3C)nn12)C(=O)Nc1ccc(OC)cc1 (stereo not drawn) returned AmpC detergent 2.2%.
`C(=N\Nc1nc(-c2ccccc2)cs1)/c1cccnc1` gave AmpC no deterg -5.3%, HCV inh inconclusive, Pf growth 96h inconclusive, AmpC detergent 1.6%, AMA1 RON2 block 36.3% and Pf growth 48h inconclusive.
CC(C)C[C@H](NC(=O)c1[nH]cnc1C(=O)N[C@@H](C)c1ccccc1)C(=O)OCc1ccccc1 was read as AmpC no deterg -36.0%, HCV inh inconclusive, Pf growth 96h 5.86µM*, AmpC detergent -4.4%, AMA1 RON2 block 122.2% and Pf growth 48h 8.28µM*.
For Cc1cc(N2CCCCC2)n2nc(C)c(-c3ccccc3)c2n1 the results were AmpC no deterg 7.2%, HCV inh 1.58µM*, Pf growth 96h inconclusive, AmpC detergent inconclusive, AMA1 RON2 block 48.8% and Pf growth 48h inconclusive.
Screening COC(=O)c1c(-c2ccc(OC)cc2)sc2cc(OC)c(OC)cc12 returned AmpC no deterg 110.0%, HCV inh inconclusive and AMA1 RON2 block 30.8%.
For CNC(=S)N1C2CCC1CC(NC(=O)NC13CC4CC(CC(C4)C1)C3)C2 (stereo not drawn) the results were AmpC no deterg inconclusive, HCV inh -6.3%, Pf growth 96h inconclusive, AmpC detergent -0.8%, AMA1 RON2 block 0.1% and Pf growth 48h 11.7µM*.
CC(=O)Oc1ccc(OC(C)=O)c2c1CC(C)=C(C)C2 was read as AmpC no deterg -2.0%, HCV inh -15.1%, Pf growth 96h 13.1µM*, AmpC detergent 0.7%, AMA1 RON2 block -3.9% and Pf growth 48h 9.28µM*.
`CCOc1ccccc1NC(=O)CSc1nc2c(oc3ccccc32)c(=O)n1C(C)C` gave AmpC detergent 20.4%.
